Hit rate of the full screen: of about 5,500 compounds, about 2,000 (36%) were called active. Another 18% or so got no clear call; they are omitted. No stated cut-off is given here; in the data, active means normalized growth mostly below about 0.91 (no sharp cut-off); inconclusive means no clear call, values can overlap the other calls; inactive means mostly above about 0.92. This is one part of the list.
Test: chemical genetic growth profiling, strain panel (AID 1159580);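 further: tested at 20 µM; growth read once vehicle control cultures reached saturation at 30 °C; 1 = growth at the plate median or of vehicle wells; lower values mean less growth of the strain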
Settings: growth OD

Measured: normalized growth

CC(=O)O[C@H]1CC[C@@]2(C)C(=CC(=O)C3C4CCC(C(C)CCCC(C)C)[C@@]4(C)CCC32)C1 (stereo not given in full)
inactive: S. cerevisiae deletion strains, locus YAL013W, strain DEP1, active compounds read low 1.01 | S. cerevisiae deletion strains, locus YAL021C, strain ccr4, active compounds read low 0.992 | S. cerevisiae deletion strains, locus YAL026C, strain drs2, active compounds read low 1.02 | S. cerevisiae deletion strains, locus YAL030W, strain snc1, active compounds read low 0.992 | S. cerevisiae deletion strains, locus YBL061C, strain skt5, active compounds read low 0.988 | S. cerevisiae deletion strains, locus YBR009C, strain hhf1, active compounds read low 1.01 | S. cerevisiae deletion strains, locus YBR021W, strain FUR4, active compounds read low 0.999 | S. cerevisiae deletion strains, locus YBR023C, strain chs3, active compounds read low 0.985 | S. cerevisiae deletion strains, locus YBR171W, strain sec66, active compounds read low 0.996 | S. cerevisiae deletion strains, locus YBR229C, strain ROT2, active compounds read low 1 | S. cerevisiae deletion strains, locus YBR231C, strain swc5, active compounds read low 1.02 | S. cerevisiae deletion strains, locus YBR279W, strain paf1, active compounds read low 0.996 | S. cerevisiae deletion strains, locus YCL011C, strain gbp2, active compounds read low 0.994 | S. cerevisiae deletion strains, locus YCL016C, strain dcc1, active compounds read low 0.99 | S. cerevisiae deletion strains, locus YCL029C, strain bik1, active compounds read low 0.986 | S. cerevisiae deletion strains, locus YCL061C, strain MRC1, active compounds read low 1 | S. cerevisiae deletion strains, locus YCL069W, strain vba3, active compounds read low 0.997 | S. cerevisiae deletion strains, locus YCR088W, strain abp1, active compounds read low 0.995 | S. cerevisiae deletion strains, locus YDL005C, strain med2, active compounds read low 0.971 | S. cerevisiae deletion strains, locus YDL035C, strain GPR1, active compounds read low 1.02 | S. cerevisiae deletion strains, locus YDL040C, strain nat1, active compounds read low 0.991 | S. cerevisiae deletion strains, locus YDL074C, strain BRE1, active compounds read low 1.04 | S. cerevisiae deletion strains, locus YDL101C, strain DUN1, active compounds read low 1 | S. cerevisiae deletion strains, locus YDL185W, strain tfp1, active compounds read low 1.02 | S. cerevisiae deletion strains, locus YDL192W, strain arf1, active compounds read low 1 | S. cerevisiae deletion strains, locus YDR001C, strain nth1, active compounds read low 0.99 | S. cerevisiae deletion strains, locus YDR069C, strain doa4, active compounds read low 0.992 | S. cerevisiae deletion strains, locus YDR101C, strain arx1, active compounds read low 1 | S. cerevisiae deletion strains, locus YDR137W, strain rgp1, active compounds read low 1.01 | S. cerevisiae deletion strains, locus YDR150W, strain NUM1, active compounds read low 0.998 | S. cerevisiae deletion strains, locus YDR159W, strain sac3, active compounds read low 1.01 | S. cerevisiae deletion strains, locus YDR162C, strain NBP2, active compounds read low 1.01 | S. cerevisiae deletion strains, locus YDR195W, strain ref2 0.977 | S. cerevisiae deletion strains, locus YDR297W, strain sur2, active compounds read low 0.995 | S. cerevisiae deletion strains, locus YDR318W, strain mcm21, active compounds read low 0.978 | S. cerevisiae deletion strains, locus YDR334W, strain swr1, active compounds read low 0.994 | S. cerevisiae deletion strains, locus YDR335W, strain msn5, active compounds read low 0.993 | S. cerevisiae deletion strains, locus YDR388W, active compounds read low 0.979 | S. cerevisiae deletion strains, locus YDR392W, strain spt3, active compounds read low 0.944 | S. cerevisiae deletion strains, locus YDR502C, strain sam2, active compounds read low 1 | S. cerevisiae deletion strains, locus YEL003W, strain gim4, active compounds read low 1.01 | S. cerevisiae deletion strains, locus YEL037C, strain rad23, active compounds read low 0.994 | S. cerevisiae deletion strains, locus YEL061C, strain CIN8 (second series), active compounds read low 0.995 | S. cerevisiae deletion strains, locus YEL061C, strain CIN8, active compounds read low 1 | S. cerevisiae deletion strains, locus YER015W, strain faa2, active compounds read low 0.996 | S. cerevisiae deletion strains, locus YER016W, strain bim1, active compounds read low 0.989 | S. cerevisiae deletion strains, locus YER110C, active compounds read low 0.982 | S. cerevisiae deletion strains, locus YER111C, strain swi4, active compounds read low 0.999 | S. cerevisiae deletion strains, locus YER155C, strain BEM2 (second series), active compounds read low 1.01 | S. cerevisiae deletion strains, locus YER155C, strain BEM2, active compounds read low 1.01 | S. cerevisiae deletion strains, locus YER167W, strain BCK2, active compounds read low 1.01 | S. cerevisiae deletion strains, locus YFR010W, strain ubp6, active compounds read low 1.01 | S. cerevisiae deletion strains, locus YGL078C, strain dbp3, active compounds read low 1.02 | S. cerevisiae deletion strains, locus YGL086W, strain mad1, active compounds read low 1.01 | S. cerevisiae deletion strains, locus YGL167C, strain pmr1, active compounds read low 0.993 | S. cerevisiae deletion strains, locus YGL173C, strain kem1, active compounds read low 0.978 | S. cerevisiae deletion strains, locus YGL227W, strain vid30, active compounds read low 0.984 | S. cerevisiae deletion strains, locus YGL240W, strain doc1, active compounds read low 1.01 | S. cerevisiae deletion strains, locus YGL248W, strain PDE1, active compounds read low 0.987 | S. cerevisiae deletion strains, locus YGL253W, strain hxk2, active compounds read low 0.993 | S. cerevisiae deletion strains, locus YGR135W, strain pre9, active compounds read low 0.984 | S. cerevisiae deletion strains, locus YGR252W, strain gcn5, active compounds read low 1.07 | S. cerevisiae deletion strains, locus YHR013C, strain ard1, active compounds read low 0.994 | S. cerevisiae deletion strains, locus YHR027C, strain rpn1, active compounds read low 0.994 | S. cerevisiae deletion strains, locus YHR030C, strain SLT2, active compounds read low 1 | S. cerevisiae deletion strains, locus YHR079C, strain IRE1 (second series), active compounds read low 0.991 | S. cerevisiae deletion strains, locus YHR094C, strain hxt1, active compounds read low 0.975 | S. cerevisiae deletion strains, locus YHR129C, strain ARP1, active compounds read low 0.999 | S. cerevisiae deletion strains, locus YHR142W, strain chs7, active compounds read low 0.979 | S. cerevisiae deletion strains, locus YHR200W, strain rpn10, active compounds read low 0.985 | S. cerevisiae deletion strains, locus YIL066C, strain RNR3, active compounds read low 1 | S. cerevisiae deletion strains, locus YIL073C, strain SPO22, active compounds read low 1.03 | S. cerevisiae deletion strains, locus YIL125W, strain kgd1, active compounds read low 1.01 | S. cerevisiae deletion strains, locus YIR030C, strain dcg1, active compounds read low 0.989 | S. cerevisiae deletion strains, locus YJL092W, strain hpr5, active compounds read low 0.99 | S. cerevisiae deletion strains, locus YJL095W, strain BCK1 (second series), active compounds read low 0.982 | S. cerevisiae deletion strains, locus YJL095W, strain BCK1, active compounds read low 1.01 | S. cerevisiae deletion strains, locus YJL115W, strain asf1, active compounds read low 0.981 | S. cerevisiae deletion strains, locus YJL129C, strain trk1, active compounds read low 0.989 | S. cerevisiae deletion strains, locus YJL134W, strain LCB3, active compounds read low 1.01 | S. cerevisiae deletion strains, locus YJL154C, strain vps35, active compounds read low 0.999 | S. cerevisiae deletion strains, locus YJL164C, strain tpk1, active compounds read low 1 | S. cerevisiae deletion strains, locus YJL166W, strain qcr8, active compounds read low 0.998 | S. cerevisiae deletion strains, locus YJL168C, strain set2, active compounds read low 0.976 | S. cerevisiae deletion strains, locus YJL187C, strain SWE1 (second series), active compounds read low 1.01 | S. cerevisiae deletion strains, locus YJL187C, strain SWE1, active compounds read low 0.991 | S. cerevisiae deletion strains, locus YJR043C, strain POL32, active compounds read low 1.01 | S. cerevisiae deletion strains, locus YJR075W, strain HOC1, active compounds read low 1 | S. cerevisiae deletion strains, locus YKL009W, strain mrt4, active compounds read low 1.04 | S. cerevisiae deletion strains, locus YKL068W, active compounds read low 1 | S. cerevisiae deletion strains, locus YKL085W, strain MDH1 (second series), active compounds read low 1 | S. cerevisiae deletion strains, locus YKL085W, strain MDH1, active compounds read low 1 | S. cerevisiae deletion strains, locus YKL160W, strain elf1, active compounds read low 0.996 | S. cerevisiae deletion strains, locus YKR001C, strain vps1, active compounds read low 1.03 | S. cerevisiae deletion strains, locus YKR026C, strain gcn3, active compounds read low 0.994 | S. cerevisiae deletion strains, locus YKR091W, strain srl3, active compounds read low 0.994 | S. cerevisiae deletion strains, locus YLL001W, strain dnm1, active compounds read low 0.984 | S. cerevisiae deletion strains, locus YLL026W, active compounds read low 1 | S. cerevisiae deletion strains, locus YLL041C, strain sdh2, active compounds read low 0.993 | S. cerevisiae deletion strains, locus YLR027C, strain aat2, active compounds read low 1 | S. cerevisiae deletion strains, locus YLR039C, strain RIC1, active compounds read low 1.03 | S. cerevisiae deletion strains, locus YLR058C, strain SHM2, active compounds read low 0.999 | S. cerevisiae deletion strains, locus YLR102C, strain apc9, active compounds read low 0.975 | S. cerevisiae deletion strains, locus YLR221C, strain rsa3, active compounds read low 0.983 | S. cerevisiae deletion strains, locus YLR258W, strain gsy2, active compounds read low 1.01 | S. cerevisiae deletion strains, locus YLR262C, strain YPT6 (second series), active compounds read low 0.996 | S. cerevisiae deletion strains, locus YLR262C, strain YPT6, active compounds read low 1.02 | S. cerevisiae deletion strains, locus YLR268W, strain sec22, active compounds read low 1.02 | S. cerevisiae deletion strains, locus YLR320W, strain mms22, active compounds read low 0.991 | S. cerevisiae deletion strains, locus YLR330W, strain CHS5, active compounds read low 1 | S. cerevisiae deletion strains, locus YLR342W, strain FKS1 (second series), active compounds read low 1.03 | S. cerevisiae deletion strains, locus YLR342W, strain FKS1, active compounds read low 0.993 | S. cerevisiae deletion strains, locus YLR357W, strain rsc2, active compounds read low 0.983 | S. cerevisiae deletion strains, locus YLR370C, strain arc18, active compounds read low 0.994 | S. cerevisiae deletion strains, locus YLR371W, strain rom2, active compounds read low 0.977 | S. cerevisiae deletion strains, locus YLR384C, strain iki3, active compounds read low 0.971 | S. cerevisiae deletion strains, locus YLR418C, strain cdc73, active compounds read low 1.02 | S. cerevisiae deletion strains, locus YML016C, strain PPZ1, active compounds read low 1 | S. cerevisiae deletion strains, locus YML032C, strain rad52, active compounds read low 0.985 | S. cerevisiae deletion strains, locus YML120C, strain ndi1, active compounds read low 0.997 | S. cerevisiae deletion strains, locus YML124C, strain tub3, active compounds read low 0.988 | S. cerevisiae deletion strains, locus YMR058W, strain fet3, active compounds read low 1 | S. cerevisiae deletion strains, locus YMR078C, strain ctf18, active compounds read low 0.988 | S. cerevisiae deletion strains, locus YMR125W, strain sto1, active compounds read low 0.997 | S. cerevisiae deletion strains, locus YMR129W, active compounds read low 0.989 | S. cerevisiae deletion strains, locus YMR205C, strain PFK2, active compounds read low 0.993 | S. cerevisiae deletion strains, locus YMR223W, strain ubp8, active compounds read low 0.983 | S. cerevisiae deletion strains, locus YMR231W, strain pep5, active compounds read low 1 | S. cerevisiae deletion strains, locus YMR307W, strain GAS1, active compounds read low 1.07 | S. cerevisiae deletion strains, locus YNL067W, strain RPL9B, active compounds read low 1.01 | S. cerevisiae deletion strains, locus YNL071W, strain lat1, active compounds read low 0.994 | S. cerevisiae deletion strains, locus YNL128W, strain TEP1, active compounds read low 1.04 | S. cerevisiae deletion strains, locus YNL209W, strain ssb2, active compounds read low 0.997 | S. cerevisiae deletion strains, locus YNL233W, strain BNI4, active compounds read low 1.01 | S. cerevisiae deletion strains, locus YNL248C, strain rpa49, active compounds read low 1.01 | S. cerevisiae deletion strains, locus YNL250W, strain rad50, active compounds read low 1 | S. cerevisiae deletion strains, locus YNL271C, strain bni1, active compounds read low 1.01 | S. cerevisiae deletion strains, locus YNL298W, strain CLA4, active compounds read low 1.01 | S. cerevisiae deletion strains, locus YNL307C, strain MCK1, active compounds read low 0.985 | S. cerevisiae deletion strains, locus YNL322C, strain KRE1 (second series), active compounds read low 0.983 | S. cerevisiae deletion strains, locus YNR049C, strain mso1, active compounds read low 0.993 | S. cerevisiae deletion strains, locus YNR052C, strain pop2, active compounds read low 0.975 | S. cerevisiae deletion strains, locus YOL006C, strain TOP1, active compounds read low 1.05 | S. cerevisiae deletion strains, locus YOL012C, strain htz1 0.955 | S. cerevisiae deletion strains, locus YOL147C, strain pex11, active compounds read low 0.982 | S. cerevisiae deletion strains, locus YOR001W, strain rrp6, active compounds read low 1.01 | S. cerevisiae deletion strains, locus YOR061W, strain CKA2, active compounds read low 1.01 | S. cerevisiae deletion strains, locus YOR069W, strain VPS5, active compounds read low 1.01 | S. cerevisiae deletion strains, locus YOR070C, strain gyp1, active compounds read low 0.987 | S. cerevisiae deletion strains, locus YOR080W, strain dia2, active compounds read low 0.996 | S. cerevisiae deletion strains, locus YOR083W, strain WHI5, active compounds read low 0.98 | S. cerevisiae deletion strains, locus YOR106W, strain vam3, active compounds read low 1.01 | S. cerevisiae deletion strains, locus YOR136W, strain idh2, active compounds read low 0.995 | S. cerevisiae deletion strains, locus YOR144C, strain elg1, active compounds read low 0.99 | S. cerevisiae deletion strains, locus YOR184W, strain ser1, active compounds read low 0.998 | S. cerevisiae deletion strains, locus YOR265W, strain rbl2, active compounds read low 1 | S. cerevisiae deletion strains, locus YOR270C, strain vph1, active compounds read low 0.968 | S. cerevisiae deletion strains, locus YOR290C, strain snf2, active compounds read low 0.974 | S. cerevisiae deletion strains, locus YOR316C, strain cot1, active compounds read low 0.977 | S. cerevisiae deletion strains, locus YPL051W, strain arl3, active compounds read low 1 | S. cerevisiae deletion strains, locus YPL078C, strain atp4, active compounds read low 0.995 | S. cerevisiae deletion strains, locus YPL106C, strain sse1, active compounds read low 0.978 | S. cerevisiae deletion strains, locus YPL240C, strain hsp82, active compounds read low 0.993 | S. cerevisiae deletion strains, locus YPL241C, strain CIN2, active compounds read low 1 | S. cerevisiae deletion strains, locus YPR119W, strain clb2, active compounds read low 0.982 | S. cerevisiae deletion strains, locus YPR141C, strain kar3, active compounds read low 0.993 | S. cerevisiae deletion strains, locus YPR163C, strain tif3, active compounds read low 0.981 | S. cerevisiae deletion strains, locus YPR167C, strain met16, active compounds read low 0.984 | S. cerevisiae deletion strains, strain wtn01, active compounds read low 1.05 | S. cerevisiae strains, strain wild type, active compounds read low 1.01

Source: PubChem BioAssay AID1159580 (chemical genetic matrix, 2015)
